# Source: PubChem BioAssay
# TGFb SMAD3 inh: inhibitors of TGF-b signaling; Potency, µM (titrated, usually from 46.1 µM), without a hit: top-dose activity, negative = inhibition, usual class: inhibitors; 410,000 compounds, 1.2% hits; HepG2 CAGA-GFP TGF-b/SMAD3 reporter, GFP fluorescence, 18 h; TGF-beta stimulated, 500 pg/mL final; further: on the % scale 0 is the no-effect control and ±100 the full control effect; nearly all actives have a fitted effect of over 65% in size
#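 GFP signal (ex488/em500-530) from TGF-beta-stimulated HEPG2 CAGA-GFP cells, 500 pg/mL final, 18 h at 37 degrees C in DMEM plus 1% FBS, normalized to unstimulated and DMSO-stimulated controls.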
# RORgamma inh: blocks mouse ROR gamma transcriptional activity. Potency, µM (doses to about 53.6 µM), inactives show at the highest dose activity change, negative = inhibition, actives largely listed as inhibitors. Drosophila S2 Gal4-RORgamma UAS-luciferase reporter, 20 h. P51450. AID 2551. 310,000 compounds, 5.4% hits; further: on the % scale 0 is the no-effect control and ±100 the full control effect; nearly all actives have a fitted effect of over 60% in size
# Target sequence (P51450 whole entry, looked up, the tested form may be a part): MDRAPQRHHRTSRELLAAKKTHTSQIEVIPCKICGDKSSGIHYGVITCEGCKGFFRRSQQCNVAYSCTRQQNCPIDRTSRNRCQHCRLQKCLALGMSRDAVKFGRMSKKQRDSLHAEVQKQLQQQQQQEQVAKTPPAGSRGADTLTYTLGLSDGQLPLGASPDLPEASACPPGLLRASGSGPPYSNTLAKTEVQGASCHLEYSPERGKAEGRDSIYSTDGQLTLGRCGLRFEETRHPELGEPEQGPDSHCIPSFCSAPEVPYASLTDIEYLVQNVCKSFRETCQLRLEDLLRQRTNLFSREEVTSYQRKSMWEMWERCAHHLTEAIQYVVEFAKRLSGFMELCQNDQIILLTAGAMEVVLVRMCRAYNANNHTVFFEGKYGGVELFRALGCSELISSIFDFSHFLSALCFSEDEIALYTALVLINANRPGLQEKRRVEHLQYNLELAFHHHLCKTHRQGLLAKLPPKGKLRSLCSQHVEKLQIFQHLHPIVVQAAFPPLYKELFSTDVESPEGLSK
#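 A Gal4/UAS one-hybrid system in insect cells: metallothionein-promoter Gal4–ROR gamma fusion plus Photinus luciferase reporter. Copper sulfate 700 uM final, 20 hr ambient incubation, luminescent detection after 10 min with reagent.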
# ATXN viability: reduces viability in counter-screen for ATXN expression inhibitors; S2 cells (HEK-293 line with an ATXN2-luciferase reporter) viability, CellTiter-Fluor protease fluorescence, 24 h; Potency, µM (top dose mostly 56.7 µM), most hits filed as cytotoxic; 400,000 compounds, 0.49% hits; AID 651635; further: nearly all actives have a fitted effect of over 40% in size
# VP16 counter: inhibits Gal4-VP16 luciferase reporter, ROR gamma counter-screen; Potency, µM (series often up to 53.6 µM), for the others: top-dose activity, negative = inhibition, usual class: inhibitors; 310,000 compounds, 3.5% hits; Drosophila S2 Gal4-VP16 UAS-luciferase, luminescence, 20 h; AID 2546;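 further: Gal4-VP16 expression switched on by copper sulfate through the metallothionein promoter; on the % scale 0 is the no-effect control and ±100 the full control effect; nearly all actives have a fitted effect of over 50% in size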
# ATXN2 expr inh: inhibitors of ATXN2 expression. Potency, µM (series often up to 57 µM), for inactives: at the highest dose activity change, negative = inhibition, usual class: inhibitors. HEK-293 ATXN2-luciferase reporter, luminescence, 24 h. 360,000 compounds, 0.72% hits; further: on the % scale 0 is the no-effect control and ±100 the full control effect; nearly all actives have a fitted effect of over 55% in size
#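 ATXN2-luciferase reporter cells (luciferase flanked by upstream and downstream ATXN2 gene portions) were treated 24 h at 37 °C with compounds at up to 57 uM. SteadyGlo luminescence gave expression; GF-AFC fluorescence gave viability.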
# HepG2 viability: HepG2 cytotoxicity, counter-screen for TGF-b inhibitors; HepG2 CAGA-GFP viability, ATP luminescence, 18 h; Potency, µM (doses to about 46.1 µM), without a hit: at the highest dose activity change, negative = cytotoxicity, usual class: cytotoxic; 410,000 compounds, 0.76% hits
#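 CellTiter-Glo luminescence gave cytotoxicity after 18 hours at 37 degrees C. The cells were HepG2 CAGA-GFP in 1% FBS DMEM, stimulated with 500 pg/mL TGF-beta after compound addition. %Activity was normalised to no-cell wells (complete cell-killing) and DMSO (no toxicity), and curves were fitted and classified.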
# * marks the source's active call; other numbers are inactive results; i = inactive; ? = inconclusive; . = no result given; [ ] = remark or other dose. Sampled rows, rich in hits. Any-hit rate of the full collection: about 6.3%. The call rests on the fitted dose curve; in most records, active means well fitted curve in the direction sought with a large enough effect; inconclusive means small, poorly fitted or top-dose-only effect, or another doubt; inactive means no such curve, though single readings can be large; an effect the other way counts as inactive or inconclusive. Potency means the concentration at half of the fitted maximal effect.
SMILES,TGFb SMAD3 inh,RORgamma inh,ATXN viability,VP16 counter,ATXN2 expr inh,HepG2 viability
CSc1ccccc1NC(=O)CN(C)CC(=O)Nc1ccc(Cl)cc1F,-25%,11µM*,i,?,-5%,11%
O=C(/C=C/c1ccccc1F)c1ccoc1,?,-28%,i,?,1%,-29%
c1ccc2c(-c3nnc4n3CCCCC4)cc(-c3ccncc3)nc2c1,1%,-11%,i,-3%,6%,14%
CCC(NC(=O)NC1CCCCC1)c1ccccc1 (stereo not drawn),2%,?,i,10%,-9%,-13%
Cc1cc(N/N=C/c2ccc(O)c(C)c2O)nc(-c2ccccc2O)n1,?,-33%,16µM*,-30%,?,11µM*
CCOC(=O)c1ccc(NC(=O)Cn2nc(SC)c(S(=O)(=O)c3ccc(Cl)cc3)c2N)cc1,5µM*,.,?,.,?,-34%
CCn1cc(CN2Cc3ccccc3OC(c3ccccc3OC)C2)c(C)n1 (stereo not drawn),.,.,i,.,.,.
COC(=O)CNc1nc(C2CC2)nc2c1nnn2Cc1ccccc1Cl,-25%,-24%,i,-28%,-10%,-16%
COc1ccc(-c2csc(NC(=O)CN3C(=O)CCC3=O)n2)cc1,12%,12%,i,1%,19%,-5%
CCOC(=O)Cc1cc(=O)n2[nH]cc(-c3cccc(Br)c3)c2n1,?,13µM*,i,?,-15%[11.3 µM],-44%
COCCNC(=S)N/N=C(\C)c1ccc2cc(OC)ccc2c1,?,1µM*,i,1µM*,-15%,-21%
CCCOc1ccc(C(=O)NNC(=S)NC(=O)CC)cc1,-23%,2%,.,-9%,28µM*,-10%
Cc1ccc2nc(NC(=O)CSCC(=O)OCC(=O)c3ccccc3)sc2c1,7%,5µM*,i,2.2µM*,?,-28%
O=C1CCCc2cc(S(=O)(=O)NCC3CCC(C(=O)NCc4ccc(F)cc4)CC3)ccc2N1 (stereo not drawn),-5%,.,i,.,7%,-16%
C[C@H](CO)N1C[C@H](C)[C@@H](CN(C)Cc2ccncc2)Oc2ncc(Br)cc2C1=O,17%,.,?,.,5%,4%
COc1ccc(Cn2c(=S)[nH]c3ccccc3c2=O)cc1,-20%,8.9µM*,i,10µM*,-10%,-28%
S=c1[nH]nc(C2CCCCC2)n1Cc1ccccc1,-5%,2.5µM*,i,7.1µM*,1%,-5%
O/N=C/c1ccc2ccccc2n1,-9%,-30%,i,-5%,32%,15%
CCCC(=O)NC(=S)Nc1nc(-c2ccc(OC)cc2)cs1,?,8.9µM*,i,-16%,-4%,-26%
CCOC(=O)c1c(-c2ccc(OC)cc2)csc1/N=C/N(C)C,-2%,7%,i,0%,-14%,-47%
COC(=O)C1=C(c2ccccc2)c2ccccc2S(=O)(=O)N1CC(=O)Nc1ccc(F)c(F)c1,?,.,?,.,-38%,-31%
O=C(NCCc1nnc2n1CCN(Cc1cc3ccccc3o1)CC2)c1ccoc1,.,.,i,.,.,.
COCCNC(=S)NCc1cccs1,-6%,-33%,i,5%,-4%,1%
Cc1cc(SCC(=O)OC/C(O)=C(\C#N)c2nc3ccccc3[nH]2)c(C)cc1Br,2%,6.3µM*,i,18µM*,?,-7%
NC(=O)c1ccc(NC(=O)COC(=O)c2ccccc2SCC(=O)N2CCCC2)cc1,-7%,.,i,.,.,0%
Cc1ccccc1N(C(=O)Cn1nnc(-c2ccc(F)cc2)n1)C(C(=O)NC(C)(C)C)c1ccncc1 (stereo not drawn),-3%,17%,i,-12%,-26%,17%
Cc1nn(Cc2ccccc2)c(C)c1/C=N/NC(=O)c1ccncc1,-21%,-3%,i,-3%,.,-13%
COc1cccc(CNC(=O)CCn2cnc3ccccc3c2=O)c1,-4%,.,i,.,7%,-1%
FC(F)(F)c1cccc(NCc2n[nH]c(=S)n2C2CCCCC2)c1,0%,4.5µM*,i,-23%,?,-48%
